Experimental data taken from PubChem BioAssay AID1508600 (Functional Genomics Laboratory (NCATS/FGL), 2020).
About 3,700 (7%) of roughly 53,000 sequences were called active. The full list was thinned out, with actives kept by preference. A number with no mark means an inactive call.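 The calls were made as follows: active = gene knockdowns whose robust z-score for IL-1 alpha signal is at least 2 or at most -2, so actives lie on both sides; inactive = the rest.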

Assay: Components of the Cytosolic LPS Sensing Pathway: Gene Identification via Genome-wide siRNA Screen;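 also: robust z of the log signal after scaling to non-targeting control siRNA wells of the plate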
Details: RAW264.7 macrophages, IL-1a HTRF, actives lie on both sides, screened at 100 nM (by protocol), cells primed 5 h with Pam3CSK4 first
Procedure, shortened: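 Three distinct siRNAs per gene were tested singly at 100 nM in RAW264.7 macrophages. Following Pam3CSK4 priming and 24 hour LipidA transfection, IL-1a secretion was read by HTRF.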
In the case of GGCAAUUUCUAAACAGGGATT against Atp6v1f, the z-score is reported as -2.01 (active). In the case of CGAUGUUGAGGGAUUAUCUTT against Tstd2, the z-score is reported as -2.25 (active). GAAGGAAGAAUAUUGGCCCTT against Il17rd showed a z-score of -1.88. With GCAAGUCGUAAGCCUCAGGTT against Mrps10 the z-score was 0.533. With GGUAUGGAUCAAGGUUCUUTT against Gja6 the z-score was 3.21 (active). “GGAGUGUUACUAGAUGUCCTT against Spns3” showed a z-score of 0.394. CCCGAAAGACAUGUAUUCGTT against Mrps18b showed a z-score of -0.38. With CCCACAGAACCACACAUUCTT against H2-DMa the z-score was 3.11 (active). For GCUCCAAAUUAAAUUUUGCTT against Irf9, the z-score was 0.768. GGAAGACAUAUUUCAACAGTT against Ehhadh gave a z-score of -1.37. GGAGUUGUGAAUUUCUCGUTT against Sri showed a z-score of -0.198. In the case of GGAGGAACAGAAGAAACUCTT against Tma7, the z-score is reported as -0.0481. Work on GGUGGAAUAACAGAUAAAATT against Cutc yielded a z-score of 0.255. In the case of GGAACUUGAACUAAAAAUGTT against Eaf1, the z-score is reported as 2.5 (active). With GGACAUGAACCUCUUCAAATT against Fads2 the z-score was 0.632. With CCUAGUAAUGUCCAUUGUGTT against Endod1 the z-score was 0.0364. For GGAUACAUUCCAGACAUACTT against Map3k2, the z-score was -0.0192. GCCAAGAAACAAUACUCAUTT against Olfr1352 showed a z-score of 0.694. In the case of GGUGGUACGCAAUCAAAAGTT against Galnt17, the z-score is reported as 2.46 (active). For GGAAUAUCCAGUAUUGAUUTT against Cd180, the z-score was -0.396. With GGGAAGAAGAAAAAGAUGATT against Peak1 the z-score was -0.506. Work on CCGAGAGGUUUAAGGUCUCTT against Nsg1 yielded a z-score of 1.18. GGGAUUUGAGCAUCUUUCCTT against Lrrc40 showed a z-score of 0.571. In the case of “GGUAAUAACCCUUAAUAAGTT against Akirin2”, the z-score is reported as 0.572. Work on CGGUAAUCAUUGCUGUUCUTT against H2-K1 yielded a z-score of 1.05. In the case of GGCAGUUUCUGUGCUAUACTT against Olfr984, the z-score is reported as -2.49 (active). For CCGGGACAUAGAGGAAAUUTT against Cabp1, the z-score was -0.113. GGAUAUGUCAGCAUAUGUGTT against Yeats4 gave a z-score of -0.583. With GGAUAAGGUAGAAUUACUGTT against Slc26a4 the z-score was 3.06 (active). For CCUGCUAAGUGAAUUUGUGTT against Cmpk1, the z-score was 2.18 (active). For GGUGUACGAUCUGACCAAGTT against Cyb5a, the z-score was 0.0756. For GGCGAAAAUUACUCGAAAGTT against Penk, the z-score was 0.941. In the case of GGAGGAGUAUGAAGAGCUGTT against Poc5, the z-score is reported as -0.0911. With GGUCCUAGGCCUACUCAUCTT against Cd46 the z-score was -0.318. GGCACUUAAGUUUCAUAAGTT against Qars showed a z-score of 0.466. GGAGCUUAAAGUGAGCGGCTT against Lage3 showed a z-score of -0.859. In the case of GGAACAAGGUAAAAUACAUTT against Nthl1, the z-score is reported as 3.88 (active). For GCUGUCAGAAAUCUUCGACTT against E2f4, the z-score was 2.65 (active). Work on CCACAUCUCAUGUGAAACCTT against Olfr517 yielded a z-score of -0.927. Work on CCACGUGUCUUAGAAUUAATT against Gas1 yielded a z-score of 1.67. In the case of GGUGAAUUCAACUCUCUAATT against Decr1, the z-score is reported as 2.43 (active). Sequence GGGAUAAUGCAUGUGAAAATT against Pdk3 has a z-score of -0.292. In the case of CGCAACCUGUCACAUAAUATT against Bmpr2, the z-score is reported as -0.238. In the case of GGAAAGCUUCAGAAUCUAATT against Bckdk, the z-score is reported as -0.365. GGAUCCUGAAAUCAAAACUTT against Mbl1 gave a z-score of -0.316. Sequence GGAGCAAUUGAGAAAGAAGTT against Moap1 has a z-score of 0.508. GGUUUUGGCGGAUACUAAGTT against Plin3 showed a z-score of -0.24. In the case of GGGACAACAUUCAAAGGUCTT against Hdgfl1, the z-score is reported as -0.322. For GCAGGUGGUACGCAGACUATT against Ulk1, the z-score was -0.0204. Work on GGACCAGAAAUACAUUUUCTT against Arhgef2 yielded a z-score of -0.288. Sequence GGAUCAUCAACCAUCUAAUTT against Srsf7 has a z-score of -1.11. For GGGAGGGAAUAGUCAAAAATT against Timm17b, the z-score was 0.909. In the case of CCAAGGUCUAAAAAAAUAGTT against Adamts19, the z-score is reported as -0.907. Work on GGAUUCUGAGAAAUCAAGATT against Serpinb12 yielded a z-score of -0.376. Work on GGAAAAAUAGGGUGUUUUGTT against Tdg yielded a z-score of 1.96. Work on GGCUUGCUAAAGGAUGGGATT against Coq8b yielded a z-score of 0.0536. With GGUGGUAUCUGUAUUCUAUTT against Olfr1106 the z-score was 2.6 (active). In the case of GGAGAUGCUCAUUUUGAUUTT against Mmp8, the z-score is reported as 1.76. For GGUACAUGAUUACCAGCCUTT against Sdk2, the z-score was -2.26 (active). CCUGCUUACCAAAGAAUCCTT against Klf11 showed a z-score of -0.884. Work on GCCACUCUAGCUCGUAUUGTT against Des yielded a z-score of 0.896. With GGCACCUUUCAACGUAACCTT against Ntn3 the z-score was 1.32. GCUGGUGAACCAAAAACUCTT against Ccdc3 gave a z-score of -0.366. GGCUUAUGUUUGCUUUGUUTT against Piwil1 showed a z-score of 0.0916. GCCGGAUAACAUCAGACACTT against Rmnd1 showed a z-score of -0.146. GCAAAGAAGCUCUUUAGAGTT against Hoxc5 gave a z-score of 0.455. In the case of GGAGCGAGAAGGUAAAGUCTT against Pibf1, the z-score is reported as 1.05. For GGGUAUGGCAUAAAUGUCCTT against Zpbp, the z-score was -2.75 (active). Sequence “GGGAAGCAAUAAGUCGCCUTT against Shc4” has a z-score of 0.394. Work on GGAGUAUGAUUCAGAAAUGTT against Scn11a yielded a z-score of -0.607. CGGUAUGUUAUUUUGGUUGTT against Fam216a gave a z-score of -0.236. Sequence GGAGACAGAAUUCAAAACUTT against P2ry1 has a z-score of 0.0725. GCCACUUAAUGUCACUUUATT against Bag2 gave a z-score of 0.652. Work on GGCUUUGUAGCGAUAACAATT against D930030D11Rik yielded a z-score of -0.936. For GGAAGACAACUGAACAUUUTT against Ralgds, the z-score was 0.837. In the case of GGCUUCUUCAGAUCCUAAATT against Olfr554, the z-score is reported as -0.615. In the case of CCUCAAUUUCGAAGACCCUTT against Asb6, the z-score is reported as 1.84. GGCUAUUUUGGCUUGUAAATT against Jam2 showed a z-score of -0.504. In the case of GGCCAAAGAGUUCAGCCUATT against Prrx2, the z-score is reported as -0.29. For GGACCCAAAUCUUUUUAGATT against Wac, the z-score was -1.03. Work on GCUGUUGUAACCAUAACAGTT against Ntsr1 yielded a z-score of 0.439. For GGGUUAAAGCGGUUUACUUTT against Kcng3, the z-score was 2.72 (active). With GCCCACGUUUUAAGUCUACTT against Ap1s3 the z-score was 3.69 (active). With GGUGGUUUAACUGGAUAUUTT against Paip2b the z-score was -1.95. Sequence GGAUAAUGAAGAAUGCCAATT against Abca4 has a z-score of -0.533. Work on GUUCUUAUAUAGGAUUGUGTT against Xkr9 yielded a z-score of -0.782. For GCAGUUGAUGAUAAUGUGATT against Pot1b, the z-score was -0.0269. Work on CGAAUUAAUCUCACAGGAGTT against Vps53 yielded a z-score of 0.44. With GGAUAACCCUCAGAAGUCCTT against Was the z-score was 0.664. For GGUUGUCUUGACACCCUACTT against Tnfrsf1b, the z-score was -2.21 (active). In the case of CCUUAGGACAAGUAUUCUGTT against Cbx6, the z-score is reported as 0.47. Work on GGUUUUUAACCAAACAUGATT against Actr3 yielded a z-score of -0.784. GCUGUGGAGAAGUGCUACUTT against Lce1b gave a z-score of -0.907. In the case of GCCUCAUCGUUGCUGACUATT against Pde3b, the z-score is reported as -2.04 (active). Sequence CGUUUGAUACCAAAGAUUUTT against Onecut3 has a z-score of -1.12. With GGGCAAUGUUUGUCACUAATT against Akr1b10 the z-score was 1.55. In the case of GGACACUUUCUCAUAUCAUTT against Abca9, the z-score is reported as 2.06 (active). In the case of CCAAUCUUAGUCAUCCAUUTT against Foxo6, the z-score is reported as -2.27 (active). In the case of GCCCUGAACUACCUAGAAATT against Alg5, the z-score is reported as 1.58. GCUCCUAUGCAAACAUUGCTT against Olfr1390 gave a z-score of 0.489. Sequence GGAGACUAAGGAGGUUUAUTT against Ruvbl1 has a z-score of 0.494. With GGCCAAAGUGGUGUGUUUCTT against Mta1 the z-score was 2.46 (active). For GCUAAGUUAAGCUUAAUACTT against Rbl1, the z-score was 3.33 (active). In the case of GUCAAGAAUAUUAUGACCCTT against Vamp8, the z-score is reported as 0.516. Sequence GGCGCAUUACCAGAGCUUCTT against Tnpo2 has a z-score of -0.425. UCCCUAACGGCCCUUUUUATT against H4c14 gave a z-score of -0.729. With GGGUCCUCUUUAAAAGGCUTT against Smc6 the z-score was -1.1. For GCAGCGGAGGGUCAAAGAATT against Pym1, the z-score was 0.783.
